Each structure is given as a SMILES string. In all, about 340,000 compounds went through this assay and about 280 (0.082%) were called active. The full list was thinned out, with actives kept by preference. A number with no mark means an inactive call. Rule as the data show it: active = inhibition mostly above about 23% (no sharp cut-off); inactive = mostly below about 18%.

A word on the inhibition: it is the change of the read-out against control, counted positive when it falls.

The target in the assay is 5-hydroxytryptamine receptor 5A (Homo sapiens) (UniProt P47898). Put plainly: HTR5A inverse agonists in luminescence cell assay, primary screen, counter-screen for OPRM1-OPRD1 heterodimer inverse agonist project, full-deck HTS (AID 504634).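 Also: 0% = cells with DMSO and 100% = no-cell wells with DMSO.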 Conditions: HTR5A cell line, inverse agonism, at 9.3 µM, active compounds read high.
Chain of 5-hydroxytryptamine receptor 5A (Homo sapiens) (P47898 whole entry, looked up): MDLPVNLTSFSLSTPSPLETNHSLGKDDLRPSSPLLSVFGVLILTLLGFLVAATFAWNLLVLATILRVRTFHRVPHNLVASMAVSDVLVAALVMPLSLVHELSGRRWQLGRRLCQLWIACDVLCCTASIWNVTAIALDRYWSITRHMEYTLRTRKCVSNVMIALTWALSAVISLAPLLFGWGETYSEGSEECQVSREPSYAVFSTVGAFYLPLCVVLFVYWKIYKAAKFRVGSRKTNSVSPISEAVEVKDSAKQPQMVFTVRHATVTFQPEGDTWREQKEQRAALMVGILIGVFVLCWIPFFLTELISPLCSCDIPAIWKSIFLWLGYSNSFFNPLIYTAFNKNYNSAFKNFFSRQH
As for `Cc1cc(-c2nc(C)c(-c3nnc(SCC(=O)Nc4ccccc4)n3C)s2)no1`, the inhibition is 0.1%. Under `Cc1sc2ncn(CC(=O)NCCCC(=O)N3CCN(c4ccccc4F)CC3)c(=O)c2c1C` stands 1.47%; under `NC(=O)c1cc(S(=O)(=O)NCCCc2ccco2)cs1`, 1.79%; under `CCCCn1c(N)c(N2CCOCC2)c(=O)n(CC(=O)NCCc2ccccc2)c1=O`, -7.42%. In the case of `CCCCc1c(O)nc2n(c1=O)CCS2` it was -25.6%; in that of `CN(C)c1ccc(/C=C/C(=O)c2ccc(O)cc2)cc1[N+](=O)[O-]`, 5.01%; in that of `N#Cc1ccc(C2=CC(=O)C[C@H](c3ccc(Cl)cc3)C2)cc1`, -10.1%. In the case of `O=C1CC(C(=O)O)NC(=S)N1` (configuration not stated) it was -5.32%. On to `Cc1[nH]c2ccccc2c1C(=O)COC(=O)c1c(-c2ccccc2)noc1C`, for which the inhibition was -12.9%. Take `O=C(O)c1ccccc1NC(=S)NC(NC(=O)c1ccccc1[N+](=O)[O-])C(Cl)(Cl)Cl` (configuration not stated): the inhibition is -0.92%. For `CCOc1cc(S(=O)(=O)NCc2ccc3c(c2)OCO3)ccc1F`, the inhibition was 18.6%. Under `COc1ccc(/C=C/C(=O)c2cc(Br)ccc(=O)c2O)cc1` stands -37%; under `CCN(c1ccccc1)S(=O)(=O)c1ccc2[nH]c(=O)[nH]c2c1`, 4.19%.

As to `Cc1cccn2c(=O)c(C=O)c(Nc3ccc(S(N)(=O)=O)cc3)nc12`, the inhibition was -18.2%.

On to `c1ccc2c(c1)OC1OC2Oc2ccccc21`, for which the inhibition was 2.1%. In the case of `Cc1ccc(C(=O)NCC(=O)NC2CC2)cc1` it was 4.21%; in that of `COCCCNS(=O)(=O)c1cccc(S(=O)(=O)c2cccc(S(=O)(=O)NCCCOC)c2)c1`, -5.56%; in that of `O=c1[nH]n2c(=O)c3c([nH]c2c1N=Nc1ccccc1)CCC3`, 17%. Under `CC(NC(=O)c1cccc2ccccc12)c1ccc2c(c1)CCCC2` (configuration not stated) stands -1.12%.

As for `CSCCC(NC(=O)COc1ccccc1)C(=O)OCc1ccc(Cl)cc1` (configuration not stated), the inhibition was -5.68%. With `O=C(CSc1nnc(Nc2ccccc2F)s1)NC1CCCC1`, the inhibition is -11.3%. In the case of `COc1ccc(OCc2nnc3n2N=C(c2ccccc2)C(CC(=O)O)S3)cc1` (configuration not stated) it was -14.6%; in that of `C=CCN1C=C(C(=O)c2ccccc2)C(=O)CC1`, 6.15%; in that of `COCc1cc(=O)[nH]c(SC)n1`, -5.28%.

Turning to `O=[N+]([O-])/C=C/c1ccc2c(ccn2Cc2ccccc2)c1`, the inhibition was 29.1%. Under `COc1ccc(-c2nnc(SCC(=O)NC3CCCCC3)o2)cc1OC` stands 0.53%; under `O=C(NCc1ccncc1)C1CCN(C(=O)c2cccc(Cl)c2)CC1`, -13.3%.

(Values after PubChem BioAssay AID504634 (The Scripps Research Institute Molecular Screening Center, 2011).)
